Most compounds without a hit are left out; they make up all but 10% or so of the library.
ELG1 repair inh = blocks ELG1-dependent DNA repair in HEK293T cells | 330,000 tested, 2.3% active | AID 504467 | Potency, µM (highest dose often 46.1 µM), without a hit: at the highest dose activity change, negative = inhibition, most hits filed as inhibitors | HEK293T ELG1-luciferase reporter, luminescence, 16 h; DNA damage induced by 5-fluorouridine; note: % is set by controls: 0 for no effect and ±100 for the full control effect; nearly all actives have a fitted effect of over 55% in size
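In this reporter screen, reduction of luminescence relative to DMSO vehicle indicated activity. Compounds and 5-fluorouridine were added together to 2,000 cells per well, incubated for 16 hr at 37 °C, then developed with ONE-Glo.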
MCF10A rereplic = induces DNA re-replication in MCF 10a normal breast cells; MCF 10A DNA re-replication, Hoechst nuclear intensity, 48 h; Potency, µM (highest dose often 46.1 µM), for the others: at the top dose activity, positive = re-replication, hits mostly activators; 350,000 tested, 2.9% active; note: % of control where 0% means no effect; nearly all actives have a fitted effect of over 50% in size
VP16 counter = counter-screen for ROR gamma inhibitors: Gal4-VP16 reporter; Drosophila S2 Gal4-VP16 UAS-luciferase, luminescence, 20 h; Potency, µM (titrated, usually from 53.6 µM), for inactives: at the top dose activity, negative = inhibition, actives largely listed as inhibitors; 310,000 tested, 3.5% active; AID 2546;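 note: Gal4-VP16 expression switched on by copper sulfate through the metallothionein promoter; % is set by controls: 0 for no effect and ±100 for the full control effect; nearly all actives have a fitted effect of over 50% in size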
SW480 rerep = induces DNA re-replication in SW480 colon adenocarcinoma cells. SW480 DNA re-replication, Hoechst DNA content imaging, 48 h. Potency, µM (highest dose often 46.1 µM), for inactives: top-dose re-replication activation, usual class: activators. 340,000 tested, 1.8% active; note: % of control where 0% means no effect; nearly all actives have a fitted effect of over 55% in size
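Quantitative HTS format with DMSO vehicle controls; 48 hr drug incubation at 37 C, then 40 min Hoechst staining and scanning imager measurement at 405 nm excitation.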
RORgamma inh = inhibitors of mouse ROR gamma transcriptional activity; P51450; Drosophila S2 Gal4-RORgamma UAS-luciferase reporter, 20 h; Potency, µM (highest dose often 53.6 µM), for inactives: at the highest dose activity change, negative = inhibition, actives largely listed as inhibitors; 310,000 tested, 5.4% active; note: % is set by controls: 0 for no effect and ±100 for the full control effect; nearly all actives have a fitted effect of over 60% in size
Target sequence (P51450 whole entry, looked up, the tested form may be a part): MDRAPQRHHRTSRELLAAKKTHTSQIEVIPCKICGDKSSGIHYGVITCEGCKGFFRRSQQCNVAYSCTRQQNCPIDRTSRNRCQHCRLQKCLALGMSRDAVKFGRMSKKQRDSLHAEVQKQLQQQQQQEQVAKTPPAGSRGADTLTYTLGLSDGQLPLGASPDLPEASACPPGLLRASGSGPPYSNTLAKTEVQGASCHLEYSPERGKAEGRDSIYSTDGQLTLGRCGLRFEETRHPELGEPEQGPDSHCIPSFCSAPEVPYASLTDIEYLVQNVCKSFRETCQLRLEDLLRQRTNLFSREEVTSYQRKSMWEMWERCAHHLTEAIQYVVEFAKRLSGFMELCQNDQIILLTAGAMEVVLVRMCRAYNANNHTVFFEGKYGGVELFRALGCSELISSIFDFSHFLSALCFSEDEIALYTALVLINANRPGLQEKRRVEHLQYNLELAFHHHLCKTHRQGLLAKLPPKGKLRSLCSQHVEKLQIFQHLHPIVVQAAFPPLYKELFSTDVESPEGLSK
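ROR gamma transcriptional activity was tracked as Gal4-UAS luciferase output in stably transfected Drosophila Schneider cells, with compound added 1 hr before 700 uM copper sulfate induction and a 20 hr ambient-temperature incubation.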
Numbers without * were called inactive; [ ] = remark or other dose. Calls come from the whole dose curve; as a rule, active = well fitted curve in the direction sought with a large enough effect; inconclusive = small, poorly fitted or top-dose-only effect, or another doubt; inactive = no such curve, though single readings can be large; an effect the other way counts as inactive or inconclusive. Potency is the fitted concentration of half-maximal effect.

`CCC(CC)NC(=O)c1cc2c(C)nn(Cc3ccccc3Cl)c2s1` gave ELG1 repair inh inconclusive, MCF10A rereplic inconclusive, VP16 counter 4%, SW480 rerep inconclusive and RORgamma inh 11%.
CCCC1(c2ccccc2)NC(=O)N(CC(=O)c2[nH]c(C)c(C(=O)OCC)c2C)C1=O (centres undefined) was read as ELG1 repair inh 18µM*, MCF10A rereplic 26%, VP16 counter inconclusive, SW480 rerep 11% and RORgamma inh 18%.
For COc1ccccc1N(C1=NCCCS1)S(=O)(=O)c1ccc(C(C)(C)C)cc1 the results were ELG1 repair inh 0%, MCF10A rereplic 1%, VP16 counter -12%, SW480 rerep 13% and RORgamma inh 29%.
Screening COc1ccc(/C=C2/C(=O)N(c3nc4ccccc4s3)N=C2CSc2ccc(Cl)cc2)cc1 returned ELG1 repair inh inconclusive, MCF10A rereplic inconclusive, VP16 counter 13µM*, SW480 rerep 20% and RORgamma inh 14µM*.
Screening Cc1ccc(N(C)S(=O)(=O)c2ccc(-c3cc(C)no3)s2)cc1 returned ELG1 repair inh -23%, MCF10A rereplic 9.2µM*, VP16 counter -3%, SW480 rerep inconclusive and RORgamma inh 4%.
`COc1cccc(N(C(=O)CCl)C(C(=O)NCCc2ccccc2)c2cccs2)c1` (centres undefined) gave ELG1 repair inh 16µM*, MCF10A rereplic 16µM*, VP16 counter -18%, SW480 rerep inconclusive and RORgamma inh 13µM*.
`O=C(COC(=O)C1CCN(S(=O)(=O)c2cccs2)CC1)NCc1ccc(F)cc1` gave ELG1 repair inh 11%, MCF10A rereplic 4%, VP16 counter 5%, SW480 rerep -4% and RORgamma inh -3%.
For COc1ccc(/C=C/C(=O)NC(=S)Nc2ccccc2)cc1OC the results were ELG1 repair inh inconclusive, MCF10A rereplic 17%, VP16 counter inconclusive, SW480 rerep 18µM* and RORgamma inh 10µM*.
Screening COc1ccc(S(=O)(=O)N2CCCCCC2)cc1NC(C)C(=O)Nc1ccc(NC(C)=O)cc1 (centres undefined) returned MCF10A rereplic -3% and SW480 rerep 2%.
`CCn1c(-c2cc(-c3ccc(OC(C)C)cc3)nc3ccccc23)n[nH]c1=S` gave ELG1 repair inh inconclusive, MCF10A rereplic 17%, VP16 counter inconclusive, SW480 rerep 8% and RORgamma inh 13µM*.
Screening COC(=O)COn1c(-n2nc(C)cc2C)nc2ccccc2c1=O returned ELG1 repair inh 1%, MCF10A rereplic 9%, VP16 counter 8.9µM*, SW480 rerep 6% and RORgamma inh 4µM*.
Screening COCCCNC(=S)NNC(=O)c1csc2ccccc12 returned ELG1 repair inh 9%, MCF10A rereplic -3%, VP16 counter inconclusive, SW480 rerep -1% and RORgamma inh -34%.
Screening CC1=C(C(=O)Nc2ccccc2)C(c2ccc(C)o2)n2c(s/c(=C/c3ccccc3)c2=O)=N1 (centres undefined) returned ELG1 repair inh 21µM*, MCF10A rereplic 15µM*, VP16 counter -1%, SW480 rerep -3% and RORgamma inh -2%.
`COCCN(CC(=O)Nc1cccc(C)c1C)C(=O)c1cc(-c2cccs2)nn1-c1ccccc1` gave ELG1 repair inh 13µM*, MCF10A rereplic 4% and SW480 rerep -11%.
O=C1/C(=C/c2ccccc2Cl)SC(=S)N1CCCC(=O)N(CCO)c1ccccc1 was read as ELG1 repair inh -4%, MCF10A rereplic inconclusive, VP16 counter inconclusive, SW480 rerep inconclusive and RORgamma inh 2.2µM*.
`Cc1ccc(O)c(C(=O)CC(=O)c2ccc(Cl)cc2)c1` gave ELG1 repair inh inconclusive, MCF10A rereplic inconclusive, VP16 counter 5µM*, SW480 rerep inconclusive and RORgamma inh 3.5µM*.
For COc1cc(C(=O)OCCCc2cc3ccccc3c(=O)o2)cc(OC)c1OC the results were ELG1 repair inh inconclusive, MCF10A rereplic -7% and SW480 rerep -4%.
O=C(Cc1ccccc1[N+](=O)[O-])N1CCN(c2ccc(F)cc2)CC1 was read as ELG1 repair inh 0%, MCF10A rereplic 9%, VP16 counter 10%, SW480 rerep 12µM* and RORgamma inh 15%.
COc1ccc(NS(=O)(=O)c2cccc3nonc23)c(OC)c1 was read as ELG1 repair inh 4%, MCF10A rereplic -6%, VP16 counter -2%, SW480 rerep 0.52µM* and RORgamma inh inconclusive.
For COc1cc(OC)c(C(=O)OCC(=O)Nc2ccc(S(=O)(=O)N3CCOCC3)cc2)cc1OC the results were ELG1 repair inh -17%, MCF10A rereplic -1% and SW480 rerep -1%.
O=C1N(c2ccccc2C(F)(F)F)O[C@@]1(c1ccccc1)C1CCCCC1 was read as ELG1 repair inh inconclusive, MCF10A rereplic 21µM* and SW480 rerep inconclusive.
COc1ccc(OC)c(NC(=O)CCNS(=O)(=O)c2cccc3nonc23)c1 was read as ELG1 repair inh -8%, MCF10A rereplic 1%, VP16 counter 7%, SW480 rerep -16% and RORgamma inh -19%.
Nc1ccccc1-c1nc2ccccc2[nH]c1=O was read as ELG1 repair inh inconclusive, MCF10A rereplic -2%, VP16 counter 11%, SW480 rerep inconclusive and RORgamma inh -16%.
Screening C[C@H](NC(=O)[C@@H]1Cc2ccccc2CN1C(=O)OC(C)(C)C)C(=O)NCc1ccco1 returned ELG1 repair inh inconclusive, MCF10A rereplic 1%, VP16 counter -3%, SW480 rerep 13% and RORgamma inh 0%.
Screening Cc1ccc(OCC(=O)Nc2ccc([N+](=O)[O-])cc2)cc1 returned ELG1 repair inh -9%, MCF10A rereplic 1%, VP16 counter -12%, SW480 rerep -6% and RORgamma inh 1%.
Screening COc1cc(/C=N/Nc2nc(=O)[nH]nc2C)cc([N+](=O)[O-])c1O returned ELG1 repair inh -1%, MCF10A rereplic -1%, VP16 counter -4%, SW480 rerep -28% and RORgamma inh -47%.
Screening CCOc1ccc(S(=O)(=O)NCc2ccccn2)cc1NC(=O)c1ccccc1F returned ELG1 repair inh -1%, MCF10A rereplic inconclusive, VP16 counter 4%, SW480 rerep 0.82µM* and RORgamma inh inconclusive.
Nn1cnnc1N/N=C/c1ccc(F)cc1 was read as ELG1 repair inh -12%, MCF10A rereplic inconclusive, VP16 counter inconclusive, SW480 rerep 25% and RORgamma inh inconclusive.
`CC(=O)OC(/C(O)=C(\C#N)c1nc2ccccc2[nH]1)c1ccccc1` (centres undefined) gave ELG1 repair inh -11%, MCF10A rereplic -4%, VP16 counter inconclusive, SW480 rerep -2% and RORgamma inh 14µM*.
For COc1ccc(C(=O)COc2ccccc2C(N)=O)cc1 the results were ELG1 repair inh -11%, MCF10A rereplic 9%, VP16 counter 13%, SW480 rerep 2% and RORgamma inh 9%.
Screening O=S(=O)(O)c1cc(I)c(O)c2ncccc12 returned MCF10A rereplic 8%, VP16 counter -1%, SW480 rerep 5% and RORgamma inh inconclusive.

Assay outcomes (PubChem BioAssay)
